The text below walks through data of PubChem BioAssay (NCI).

This is part of a sample that, as a whole, favours compounds with a hit. Of some 83,000 tested, about 20% had one in any assay.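 Treatment: one concentration, 48 hours, 96-well format. Scoring: percent growth, with anything below 10 considered active.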 Activity calls are given as the source filed them.

One experiment relates to OVCAR-4 ovarian. Nature of the experiment: NCI-60 one-dose screen, 48 h (100 = growth as untreated, 0 = no growth, -100 = all killed). The following applies: 10 µM.
With `Nc1ccc2c(c1)C1(CCC2)NC(=O)NC1=O` (configuration not stated), the growth is 106% (inactive).
Turning to `CNc1ccc(CSc2ccc(C)cc2)cc1`, the growth was 34% (inactive).
As to `Nc1nc(N)c2c(ccc3nccc32)[nH]1`, the growth is 66.1% (inactive).
Consider `Nc1ccn(C2CC(O)C(CO)O2)c(=O)n1` (configuration not stated), for which the growth was 114% (inactive).
For `S=c1[nH]ccn1-c1c(Cl)cccc1Cl`, the growth was 97.1% (inactive).
Regarding `NC(=O)CC1(c2ccccc2)CCCCC1`, the growth is 103% (inactive).
Consider `CCN1Cc2c(/C=C/c3ccccc3)nc3ccc(OC)cc3c2N(c2cccc(Cl)c2)C1`, for which the growth is 67.5% (inactive).
For `O=C(Nc1nc2ccccc2s1)Nc1ccc([N+](=O)[O-])cc1Cl`, the growth is -45.6% (active).

For the next experiment, the system named is SK-OV-3 ovarian. The experiment is described as above. As to conditions: 10 µM.
With `Cc1cc2c(C)c3cc(C)c(N)cc3nc2cc1N`, the growth is 13.3% (inactive).
Consider `CCCCCC(=O)c1ccc(OCCCN2CCN(C(=O)OCC)CC2)cc1`, for which the growth is 104% (inactive).
With `COc1cc(/C=N/NC(=O)c2ccccc2Nc2ccnc(C(F)(F)F)c2)ccc1O`, the growth was 98.9% (inactive).
The same measure, in the same setting: the same measure for `Cc1ccc(CC#N)cc1C`: 117% (inactive); for `COc1ccc(-c2nc3ncccn3c2-c2nnc(-c3ccc(F)cc3)o2)cc1`: 107% (inactive).
`O=[P@@]1(c2ccccc2)O[C@H](COCc2ccccc2)[C@@H](OCc2ccccc2)[C@H](OCc2ccccc2)[C@H]1O`: the growth was 38.7% (inactive).
Take `O=C1/C(=C\c2ccc(Cl)cc2)CN(C(=S)Nc2ccccc2)C/C1=C\c1ccc(Cl)cc1`: the growth was -42.3% (active).
For the compound `COc1cc(-c2cc(/C=C/C(=O)c3ccc(Cl)c(Cl)c3)[nH]n2)cc(OC)c1OC`, the growth is 97.3% (inactive).
`Clc1ccc(Nc2ccnc(NCCCNc3ccnc4cc(Cl)ccc34)n2)cc1`: the growth is -32% (active).
